Source: PubChem BioAssay (EPA / NIEHS)
Active and inactive are the calls of the source. The calls were made as follows: active = hit-call score of the fitted dose curve at least 0.9, where 1 is the maximum; inactive = score below 0.9.

Assay: APR_HepG2_MitoMass_1hr: Apredica 1-hour HepG2 Assay for Mitochondrial Mass (AID 2282674)
Conditions: high-content imaging, actives raise or lower the signal
Description: APR_HepG2_1hr is a cell-based, multiplexed-readout assay that uses HepG2, a human liver cell line, with measurements taken at 1 hour after chemical dosing in a 384-well plate.APR_HepG2_MitoMass_1hr is one of 10 assay component(s) measured or calculated from the APR_HepG2_1hr assay. It is designed to make measurements of cell phenotype, a form of morphology reporter, as detected with fluorescence intensity signals by HCS Fluorescent Imaging technology.Data from the assay component APR_HepG2_MitoMass_1hr was analyzed into 1 assay endpoint. This assay endpoint, APR_HepG2_MitoMass_1hr, was analyzed with bidirectional fitting relative to DMSO as the negative control and baseline of activity. Using a type of morphology reporter, gain or loss-of-signal activity can be used to understand changes in the signaling. Furthermore, this assay endpoint can be referred to as a primary readout, because this assay has produced multiple assay endpoints where this one serves a signaling function. To generalize the intended target to other relatable targets, this assay endpoint is annotated to the cell morphology intended target family, where the subfamily is organelle conformation.
Cells were treated with dimethyl sulfoxide (DMSO) as a solvent control at a final concentration of 0.5% v/v or with compounds in DMSO with a resulting final DMSO concentration of 0.5% v/v. Compound treatment was done at concentrations of 0.39, 0.78, 1.56, 3.12, 6.24, 12.5, 25, 50, 100, and 200 uM in duplicate on each plate. Cells were treated with compounds for 1, 24, or 72 hr. Carbonyl […] m-chloro-phenylhydrazone (CCCP) and taxol were used as positive controls for mitochondrial function and cytoskeletal stability, respectively; DMSO served as the negative control for this experiment. Cells were fixed by the direct addition of 50 uL formaldehyde in Hank's Balanced Salt Solution (HBSS) to a final concentration of 3.7%. After incubation in the fixation medium for 30 min at room temperature (293-298 K), cells were rinsed twice with HBSS and treated with cell permeabilization buffer (16 uL of 0.5% Triton X-100) for 10 min at room temperature (293-298 K) before labeling. For mitochondrial membrane potential and mitochondrial measurements, pre-fixed cells were incubated with 50 uL of MitoTracker Red CMXRos (Invitrogen) at a concentration of 250 nM for 30 min before fixation. In the remaining cases, post-fixed cells were labeled by incubation with a multiplexed mixture of primary antibodies in HBSS for 60 min at room temperature (293-298 K) to detect immunoreactivity of c-Jun (1:500), phospho-histone H3 (1:100), phospho-histone H2A.x (1:200), p53 (1:400), alpha-tubulin (1:200) and Hoechst 33342 (2 ug/mL). Cells were labeled for multiplexed imaging on two separate plates: a) Hoechst 33342, MitoTracker Red, phospho-histone H3, and alpha-tubulin, and b) Hoechst 33342, phospho-histone H2A.x, and c-Jun. A final rinse with HBSS (50 uL) was performed before analysis. The primary and secondary antibodies for the proteins were phospho-histone H3 (rabbit anti-phospho-histone H3 and FITC-donkey anti-rabbit IgG), phospho-histone H2A.x (mouse anti-phospho-histone H2A.x and FITC-donkey anti-mouse IgG), c-Jun (rabbit anti-phospho-c-Jun and Cy3-donkey anti-rabbit IgG), p53 (sheep anti-p53 and Cy5-donkey anti-sheep IgG), alpha-tubulin (mouse anti-alpha-tubulin and Cy5-donkey anti-mouse IgG). These antibodies are available as the CellCiphr HepG2 assay kit (Millipore).Digital images of each well were captured using a Cellomics ArrayScan VTI (Thermo Scientific Cellomics) (0.8 NA objective, 0.63x optical coupler, and XF-93 filter set) at 20x magnification. The images were acquired using the autofocus feature of the ArrayScan instrument, which entails the following steps. First, the camera focuses on channel 1 (Hoechst 33342), where nuclei are identified. Second, a Z offset of 1 um is used for capturing mitochondria (MitoTracker Red). Third, a Z offset of -2 um is used for capturing the cytoskeleton (tubulin). […]

Structure (SMILES) | AC50 | outcome
Oc1cc(Cl)ccc1Oc1ccc(Cl)cc1Cl | 170 µM (active) | 
CCCN(CCOc1c(Cl)cc(Cl)cc1Cl)C(=O)n1ccnc1 |  | inactive
CC(C)OC(=O)Nc1cccc(Cl)c1 |  | inactive
O=S1OCC2C(CO1)C1(Cl)C(Cl)=C(Cl)C2(Cl)C1(Cl)Cl (stereo not given) |  | inactive
CCC(C)(C)C(=O)OC1=C(c2ccc(Cl)cc2Cl)C(=O)OC12CCCCC2 |  | inactive
CNC(=O)Oc1cccc(N=CN(C)C)c1 |  | inactive
[2H]C1([2H])[n+]2ccccc2-c2cccc[n+]2C1([2H])[2H] |  | inactive
CC(C)(C)C(O)C(Oc1ccc(Cl)cc1)n1cncn1 (stereo not given) |  | inactive
COP(=S)(OC)Oc1ccc([N+](=O)[O-])cc1 |  | inactive
CCCN(CCC)c1c([N+](=O)[O-])cc(C(F)(F)F)cc1[N+](=O)[O-] |  | inactive
CCc1ccc(C(=O)NN(C(=O)c2cc(C)cc(C)c2)C(C)(C)C)cc1 |  | inactive
Cc1cc(C)nc(NC(=O)NS(=O)(=O)c2ccccc2C(=O)OC2COC2)n1 |  | inactive
O=C(Nc1ccccc1)Nc1cnns1 |  | inactive
OCCOc1ccccc1 |  | inactive
CCN(CC)C(=O)SCc1ccc(Cl)cc1 |  | inactive
CCC(C)(NC(=O)c1cc(Cl)c(C)c(Cl)c1)C(=O)CCl (stereo not given) |  | inactive
O=[N+]([O-])/N=C1\NCCN1Cc1ccc(Cl)nc1 |  | inactive
CC(C)N(C(=O)COc1nnc(C(F)(F)F)s1)c1ccc(F)cc1 |  | inactive
COc1nn(CSP(=S)(OC)OC)c(=O)s1 |  | inactive
C[C@H]1[C@H](c2ccc(Cl)cc2)SC(=O)N1C(=O)NC1CCCCC1 |  | inactive

Structure (SMILES) | AC50 | outcome
CNC(=O)CSP(=S)(OC)OC |  | inactive
CC1(C)C(C=C(Cl)Cl)C1C(=O)OC(C#N)c1ccc(F)c(Oc2ccccc2)c1 (stereo not given) |  | inactive
ClC1C(Cl)C(Cl)C(Cl)C(Cl)C1Cl (stereo not given) |  | inactive
COP(=S)(OC)Oc1ccc(SC)c(C)c1 |  | inactive
N#Cc1c(Cl)c(Cl)c(Cl)c(C#N)c1Cl | 5.34 µM (active) | 
COC(=O)c1ccccc1S(=O)(=O)NC(=O)Nc1nc(C)nc(OC)n1 |  | inactive
CCOc1nc(NC)nc(NC(=O)NS(=O)(=O)c2ccccc2C(=O)OC)n1 |  | inactive
CCOC1Oc2ccc(OS(C)(=O)=O)cc2C1(C)C (stereo not given) |  | inactive
CC1(c2ccc(Oc3ccccc3)cc2)OC(=O)N(Nc2ccccc2)C1=O (stereo not given) |  | inactive
CNC(=O)/C=C(\C)OP(=O)(OC)OC |  | inactive
N#CN |  | inactive
COc1cc(OC)nc(NC(=O)NS(=O)(=O)c2cc(NC=O)ccc2C(=O)N(C)C)n1 |  | inactive
O=C(O)COc1ccc(Cl)cc1Cl |  | inactive
Clc1ccccc1-c1nnc(-c2ccccc2Cl)nn1 |  | inactive
Cc1[nH]c(=O)n(C(C)(C)C)c(=O)c1Cl |  | inactive
COC(=O)c1ccccc1S(=O)(=O)NC(=O)N(C)c1nc(C)nc(OC)n1 |  | inactive
CCS(=O)(=O)c1cccnc1S(=O)(=O)NC(=O)Nc1nc(OC)cc(OC)n1 |  | inactive
C#CCN1C(=O)COc2cc(F)c(N3C(=O)C4=C(CCCC4)C3=O)cc21 |  | inactive
O=S(=O)(O)C(F)(F)C(F)(F)C(F)(F)C(F)(F)C(F)(F)C(F)(F)C(F)(F)C(F)(F)F |  | inactive
O=C1c2ccccc2C(=O)N1SC(Cl)(Cl)Cl |  | inactive
